Only a selection was taken, and hits are over-represented in it overall.
HT1080 IDH1KD tx: toxicity to HT-1080 IDH1 knockdown cells (counter line); HT-1080 IDH1 knockdown viability, ATP luminescence, 48 h; Potency, µM (doses to about 46.1 µM), usual class: cytotoxic; 360,000 compounds, 2% hits
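Knockdown cells (IDH1KD HT-1080) received compounds 2 h after plating at 750 cells/well and were kept 48 h at 37 °C in 5% FBS RPMI. A CellTiter-Glo luminescence read gave % activity for curve fitting.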
IL1B secr inh: inflammasome signaling inhibition, IL-1 beta readout. THP-1 LPS/ATP IL-1B secretion, AlphaLISA, 16 h; stronger effect = lower value. activity change, % at 57.5 µM. 360,000 compounds, 4.7% hits. AID 743279; in the data active means activity change below about -50%; inconclusive means mostly about -30% to -49%
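THP-1 cells pretreated 1 hr with compounds (up to 57.5 uM final), then stimulated with LPS (250 ng/mL final) plus ATP (1.25 mM final); secreted IL-1B measured by AlphaLISA after 16 hr, decreased signal indicating inhibition.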
HT1080-NT tox: kills 2HG-producing HT-1080-NT fibrosarcoma cells. HT-1080-NT fibrosarcoma viability, CellTiter-Glo ATP luminescence, 48 h. Potency, µM (doses to about 46.1 µM), usual class: cytotoxic. 360,000 compounds, 1.6% hits. AID 686970;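 further: NT is the 2HG producing partner of a matched IDH1 knockdown line; nearly all actives have a fitted effect of over 55% in size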
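Luminescent CellTiter-Glo readout after 48 hours of compound exposure at 37 degrees C defined viability of HT-1080-NT cells. Activity was normalized to DMSO wells and cell-free media wells; concentration-response curves were fitted and assigned curve classes.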
DT40 TDP1 CPT: DT40-hTDP1 cell growth loss with CPT; Potency, µM (doses to about 46.2 µM), hits mostly inhibitors; chicken DT40 Tdp1-/-;hTDP1 cells + 20 nM CPT, ATP luminescence, 48 h; 420,000 compounds, 12% hits; further: nearly all actives have a fitted effect of over 55% in size
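Cell growth measured by CellTiter-Glo luminescence after a minimum 48 h, 37 C compound exposure with 20 nM CPT in Tdp1-knockout DT40 cells stably expressing hTDP1, seeded 400/well; qHTS titration format.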
12-LOX inh: ALOX12 (human) lipoxygenase inhibition; P18054; purified 12hLO, xylenol orange hydroperoxide absorbance; Potency, µM (top dose mostly 108 µM), actives largely listed as inhibitors; 580,000 compounds, 1.1% hits
Target sequence (P18054 whole entry, looked up): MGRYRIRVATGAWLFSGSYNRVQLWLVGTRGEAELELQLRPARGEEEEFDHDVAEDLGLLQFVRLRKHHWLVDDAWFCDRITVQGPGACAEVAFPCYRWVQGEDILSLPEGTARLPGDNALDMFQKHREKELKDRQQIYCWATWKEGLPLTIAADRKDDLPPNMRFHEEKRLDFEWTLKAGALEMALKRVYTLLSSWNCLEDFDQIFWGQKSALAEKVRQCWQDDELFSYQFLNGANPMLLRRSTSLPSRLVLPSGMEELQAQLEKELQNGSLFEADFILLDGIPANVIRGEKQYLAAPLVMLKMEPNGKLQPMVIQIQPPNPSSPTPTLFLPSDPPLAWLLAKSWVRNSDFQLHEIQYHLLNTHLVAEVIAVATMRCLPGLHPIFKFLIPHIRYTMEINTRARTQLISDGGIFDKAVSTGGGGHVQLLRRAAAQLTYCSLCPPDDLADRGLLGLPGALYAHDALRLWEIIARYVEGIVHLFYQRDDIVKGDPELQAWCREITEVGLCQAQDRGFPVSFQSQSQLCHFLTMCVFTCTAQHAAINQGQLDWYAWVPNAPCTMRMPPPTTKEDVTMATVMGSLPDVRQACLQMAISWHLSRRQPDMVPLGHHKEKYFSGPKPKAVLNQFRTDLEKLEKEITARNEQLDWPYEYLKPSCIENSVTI
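Purified human 12hLO at 150 nM in 25 mM Hepes, 0.01% Triton X-100, pH 7.0, preincubated 15 min at room temperature with compound. Reaction started with 40 uM arachidonic acid, 30 min at room temperature. Hydroperoxide measured by Fe-xylenol orange, 573/405 nm absorbance ratio.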
DT40 TDP1 no CPT: qHTS for Inhibitors of human tyrosyl-DNA phosphodiesterase 1 (TDP1): qHTS in cells in absence of CPT. DT40 Tdp1-/- hTDP1 cells, no CPT, ATP luminescence, 48 h. Potency, µM (doses to about 46.2 µM), actives largely listed as inhibitors. 420,000 compounds, 15% hits. AID 686978, 2013; further: nearly all actives have a fitted effect of over 55% in size
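No-CPT arm: Tdp1-/-;hTDP1 DT40 cells (400/well) plus compounds, incubated ≥48 hr at 37 °C. Readout CellTiter-Glo luminescence.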
Hits are given with their value; i = inactive; ? = inconclusive; nt = no result given; [ ] = dose if it differs, or a comment. Unless noted, the call rests on the fitted dose curve; in most records, active means well fitted curve in the direction sought with a large enough effect; inconclusive means small, poorly fitted or top-dose-only effect, or another doubt; inactive means no such curve, though single readings can be large; an effect the other way counts as inactive or inconclusive.

SMILES	HT1080 IDH1KD tx	IL1B secr inh	HT1080-NT tox	DT40 TDP1 CPT	12-LOX inh	DT40 TDP1 no CPT
O=C(Cn1cc(SCc2cccc(F)c2)c2ccccc21)N1CCCC1	nt	nt	nt	?	?	21µM
CCC(C(=O)N1CCN(c2ccc(OC)cc2)CC1)n1nc(C)n2c(cc3occc32)c1=O (stereo not drawn)	nt	nt	nt	18.4µM	?	18.4µM
Cc1ccc(NC(=O)c2nn(C)c3c2CCc2sccc2-3)cc1F	nt	nt	nt	nt	i	nt
Cc1cc(C)cc(N(CC(=O)Nc2cccc(C)n2)S(=O)(=O)c2c(C)noc2C)c1	i	i	i	21µM	i	13µM
Clc1ccc(-c2noc(-c3ccco3)n2)cc1	nt	nt	nt	nt	i	nt
CCOc1ccc(S(=O)(=O)NCc2ccccn2)cc1NC(=O)c1ccccc1	3.26µM	i	2.59µM	1.3µM	i	1.3µM
CCCCOc1cc(C[C@@H]2CNC(=O)N2)ccc1OC	nt	nt	nt	i	i	i
COC(=O)Cc1csc(NC(=O)Cc2c(C)c3ccc(O)cc3oc2=O)n1	nt	nt	nt	nt	i	nt
Oc1ccc(C[C@H]2CNC(=S)N2C[C@H]2CCCN2C[C@H](Cc2ccccc2)N2C[C@H](Cc3ccc(O)cc3)N(CC3CCCCCC3)C2=S)cc1	18.4µM	i	29.1µM	14.6µM	?	16.4µM
O=C(CSc1nnc(-c2ccccn2)n1Cc1ccco1)c1ccc(-c2ccccc2)cc1	i	i	i	29µM	i	?
Cc1ccc(C(=O)N2CCCC(C(=O)Nc3cccc(-c4ccc(F)cc4)c3)C2)cn1 (stereo not drawn)	i	i	i	16.4µM	i	8.2µM
CCCOc1ccc(CNC(=O)C(C)C2CCOCC2)cc1 (stereo not drawn)	nt	nt	nt	nt	i	nt
COc1cccc(-c2oc3c(c2C#CC2(N)CCCCC2)C(O)CCC3)c1 (stereo not drawn)	?	i	16µM	18µM	?	18µM
O=C(N/N=C/c1ccc2c(c1)OCO2)c1ccc(NC(=O)c2ccc(F)cc2)cc1	i	i	?	?	i	?
CC(C)NC(=O)N[C@H]1CCN(C(=O)c2cnccn2)[C@@H]1C(=O)N[C@@H](Cc1cccs1)C(N)=O	nt	nt	nt	nt	i	nt
CC(C)[C@H](NC(=O)Cc1ccccc1)C(=O)O	nt	nt	nt	nt	i	nt
CC(C)C[C@H](NC(=O)c1[nH]cnc1C(=O)N[C@@H](C)C(=O)OC(C)(C)C)C(=O)OC(C)(C)C	?	-61	?	18µM	i	12µM
CCCn1c(N)c(C(=O)CSc2cc(C)c3ccccc3n2)c(=O)[nH]c1=O	nt	nt	nt	nt	i	nt
Cc1ccc(/C=C2\SC(N3CCCCC3)=NC2=O)cc1	i	-66	i	?	i	?
COc1ccc(COc2cc(-c3cccc(OC)c3)nc3ccc(NC(=O)c4ccc(C)cc4)cc23)cc1	13µM	i	13µM	?	i	13µM
Cc1ccc(/C=C/C(=O)OC(C)C(=O)NC2CCCCC2C)o1 (stereo not drawn)	i	i	i	i	?	?
COC1=C(Br)C(=O)c2ncccc2C1=O	8.2µM	i	i	0.52µM	25µM	0.58µM
CCOc1ccc(CN2CCN(Cc3[nH]c4ccc(OC)cc4c3C)CC2CCO)cc1 (stereo not drawn)	?	-66.5	?	?	?	?
Cc1nc(C)c(C(=O)N2CCC(Cc3nc(C4CC4)n[nH]3)CC2)s1	nt	nt	nt	nt	i	nt
C#CCNC(=O)c1sc(C(C)C)nc1C	nt	nt	nt	nt	i	nt
SMILES	HT1080 IDH1KD tx	IL1B secr inh	HT1080-NT tox	DT40 TDP1 CPT	12-LOX inh	DT40 TDP1 no CPT
O=C(N/N=C/c1ccccc1Cl)c1ccc(F)cc1	i	i	i	i	i	i
COC[C@@H]1CN(C(=O)c2ccoc2C)C[C@H]1c1nc(C)no1	nt	nt	nt	nt	i	nt
CCOC(=O)c1cccc(N2C(N)=NC(N)=NC2(C)C)c1	?	i	?	i	i	4.1µM
O=C(Nc1nc2c(s1)CCCC2)c1cccs1	?	i	?	?	i	20.6µM
O=C(ONc1ccc(N=NC(=O)c2ccccc2O)cc1)c1ccccc1	1.8µM	i	2.3µM	7.3µM	?	6.5µM
Cc1nnc(NC(=O)CSc2nc3ccccc3o2)s1	i	i	?	i	i	?
COC(=O)C1=C(C)N(C)C(=NCc2cccc(C(F)(F)F)c2)NC1c1cccc(F)c1 (stereo not drawn)	nt	nt	nt	nt	i	nt
O=C(Nc1cccc(-c2nc3ncccc3o2)c1)c1sc2ccccc2c1Cl	i	i	i	10µM	i	?
Cc1ccc2[nH]c(CN3CCN(C)C(CCO)C3)c(C)c2c1 (stereo not drawn)	i	i	i	i	i	i
O=C(c1ccc(Cl)c([N+](=O)[O-])c1)N(Cc1ccc(Cl)cc1)C1CCS(=O)(=O)C1 (stereo not drawn)	?	-88.1	?	?	i	23.1µM
CCOc1ccc(NC(=O)N(Cc2c[nH]c3ccccc23)C2CCCCCC2)cc1	nt	nt	nt	9.2µM	i	?
Cc1ccc(C(C)C)cc1O	nt	nt	nt	nt	i	nt
O=C(Cn1c(=O)n(Cc2ccccc2)c(=O)c2sc3ccccc3c21)Nc1ccccc1	nt	nt	nt	?	i	?
CC(=O)N1CC2(Cc3ccccc31)CN(C(=O)C1CC1)C2	nt	nt	nt	nt	i	nt
COc1cc2c(cc1OC)C(COc1ccc3c(C)cc(=O)oc3c1)N(C(=O)C(C)C)CC2 (stereo not drawn)	nt	nt	nt	?	?	13µM
CCOC(=O)C(C#N)C(c1ccco1)c1ccccc1OC (stereo not drawn)	nt	nt	nt	nt	i	nt
COc1cccc(-c2n[nH]c(=S)n2Cc2ccco2)c1	i	i	i	i	17.8µM	i
Cc1ccc(S(=O)(=O)N2CCN(CCNC(=O)c3ccc(C(F)(F)F)cc3)CC2)cc1	nt	nt	nt	nt	16µM	nt
COC(=O)[C@@]12CCCCN1[C@H](c1ccc(SC3CCCCC3)cc1)[C@@H]1C(=O)N(C)C(=O)[C@@H]12	i	i	i	?	i	?
CCCN(Cc1nccn1C)C(=O)c1sc(C(C)C)nc1C	nt	nt	nt	nt	i	nt
O=C(CCCc1cccs1)N(CC1CCOC1)C1CC1 (stereo not drawn)	nt	nt	nt	nt	i	nt
C=C(C(=O)c1ccccc1)C(C)C(=C)C(=O)c1ccccc1	5.8µM	-103	8.2µM	5.8µM	i	5.8µM
CCNC(=S)NNC(=O)C1CCCC1	nt	nt	nt	nt	i	nt
CCn1nnc(NC(=O)c2cccc(-c3cc4ccccc4oc3=O)c2)n1	i	i	i	i	?	?
CC1(C)c2ccccc2N2CCC(=O)NC21/C=C/c1ccco1 (stereo not drawn)	i	i	i	i	i	?
CCC(=O)c1ccc2c(c1)N(CCCN1CCN(CCO)CC1)c1ccccc1S2	nt	nt	nt	3µM	nt	4.7µM
OC(CNCCc1ccc(C(F)(F)F)cc1)COc1ccc2ccccc2c1 (stereo not drawn)	i	-101.3	i	?	?	i
CCOc1ccc(NS(=O)(=O)c2ccc(C(=O)NCC(c3ccc(OC)cc3)N3CCCC3)cc2)cc1 (stereo not drawn)	i	i	i	?	i	13µM
